Compound activity deposited in PubChem by Sanford-Burnham Center for Chemical Genomics.
A selection: hits, their analogues and other compounds. The true share with any hit is near 4%.
KKLEB tox = reduces viability of KKLEB cystic fibrosis airway cells. activity change (cytotoxicity), % at 5 µM. KKLEB CF airway cells viability, ATPlite luminescence, overnight; hits give low values; cells stimulated with P. aeruginosa culture filtrate. AID 602141. actives 0.36% (n = 360,000);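 active means corrected activity change at or below -50% at 5 µM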
HIF-2a block = HIF-2a inhibition | 786-0 RCC cells HIF-2a reporter, luciferase luminescence, overnight | inhibition, % at 18.8 µM | actives 0.72% (n = 360,000) | AID 624352;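 active means inhibition of the luminescence signal of 40% or more relative to plate controls, in a single-dose primary screen at 18.75 µM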
TROY NFkB inh = TROY signaling inhibition. actives 0.98% (n = 360,000). inhibition, % at 10 µM. Q293 LMP1-TROYcd NF-kB luciferase reporter, 4 h. AID 1347056;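 active means compounds whose plate-normalised and pattern-corrected inhibition of the luciferase reporter signal at the single screening dose is 50% or more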
Peg3 prom inh = inhibitors of Peg3 promoter. inhibition, % at 20 µM. actives 1.7% (n = 360,000). HeLa PEG-Prom luciferase reporter, luminescence, overnight. AID 588405;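 active means inhibition of at least 50% at 20 µM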
CF NFkB block = cystic fibrosis NF-kB activation inhibition; KKLEB NF-kB-GFP reporter, PAF-induced, GFP fluorescence overnight; inhibition, % at 5 µM; actives 0.86% (n = 360,000);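 active means at least 50% inhibition at 5 µM, scaled per plate between neutral and stimulator controls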;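 further: PAF is a Pseudomonas aeruginosa culture filtrate used as stimulus; plate controls were PAF-stimulated DMSO wells for no effect and unstimulated DMSO wells for full effect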
TWEAK Fn14 block = inhibitors of TWEAK-Fn14 interaction signaling; TWEAK-stimulated Fn14 reporter cells, luciferase luminescence, 8 h; inhibition, % at 10 µM; actives 2% (n = 360,000); AID 1159606; in the data active means inhibition above about 50%
Active calls of the source: *; / = no result shown.

SMILES	KKLEB tox	HIF-2a block	TROY NFkB inh	Peg3 prom inh	CF NFkB block	TWEAK Fn14 block
CN(C)S(=O)(=O)Oc1ccc(C(=O)Nc2cccc(C(F)(F)F)c2)cc1	-3	-63	15	-26	-6	54*
O=C(O)c1ccccc1NC(c1ccccc1)c1ccc(Cl)cc1 (centres undefined)	1	17	30	-2	6	0
O=C(Nc1nc(-c2ccccn2)cs1)c1ncc(Cl)c(Cl)c1Cl	-5	2	-46	69*	2	-57
CCOC(=O)c1cc2sccc2n1CC(=O)N1c2ccccc2CC1C (centres undefined)	6	14	3	72*	2	-10
Cc1ccc(C(=O)OCC(=O)NCc2ccc(Cl)cc2)s1	5	7	0	4	10	23
CCOC1=C2CN(S(=O)(=O)c3ccc(C)cc3)[C@H](c3cccc4ccccc34)C[C@H]2[C@H]2C(=O)N(c3ccccc3)C(=O)[C@H]2C1	-8	13	-5	5	-1	-9
Cc1ccccc1NC(=O)N1CCCC(c2nc(-c3ccc(C(C)C)cc3)no2)C1 (centres undefined)	5	-27	74*	-51	-10	55*
Oc1cccc(-c2nnc(-c3cccc(O)c3)nn2)c1	-60*	-12	27	-13	-2	85*
COc1ccc2c(c1)[nH]c1c(N3CCN(Cc4ccc5c(c4)OCO5)CC3)ncnc12	-13	27	66*	34	-3	100*
S=c1[nH]cnc2scc(-c3ccc(Cl)cc3)c12	11	23	68*	22	-2	26
COCC(=O)O[C@]1(CCN(C)CCCc2nc3ccccc3[nH]2)CCc2cc(F)ccc2[C@@H]1C(C)C	-13	6	-9	90*	9	0
Cn1cc([N+](=O)[O-])c(C(=O)Nc2ccc(C(=O)N3CCCCC3)cc2)n1	-3	-38	-2	30	47	-1
N#CC(C#N)=NNc1ccc(S(=O)(=O)N2CCCCC2)cc1	-17	10	59*	10	71*	48
COc1ccc(N/N=C(\C#N)C(=N)SCc2ccccc2)cc1	-14	10	52*	42	78*	77*
COc1cccc(-c2nn(C)c3sc(C(=O)N4CCN(c5ccccn5)CC4)cc23)c1	-5	-7	62*	57*	6	69*
O=C(Nc1nc(-c2ccccc2)cs1)c1ccc(N2CCOCC2)c([N+](=O)[O-])c1	-17	-15	83*	67*	8	106*
CCc1ccc(-c2nc(CSCC(=O)N3CCN(c4ncccn4)CC3)c(C)o2)cc1	-8	39	79*	18	-32	51*
C=CCNc1nc(NCc2ccc(N(C)C)cc2)c2sc(-c3ccccc3)cc2n1	2	-277	-48	70*	-28	-67
CC(C)(C)C1CCc2onc(C(=O)NC3CCCC3)c2C1 (centres undefined)	0	-19	14	1	4	-16
COc1ccc(C)cc1NS(=O)(=O)c1ccccc1	-5	-1	-7	8	5	14
COc1cccc(/C=C2\SC(=S)N(CCC(=O)N3CCCCC3)C2=O)c1	7	46*	-2	90*	48	-9
CCc1ccc(-c2cc(C)no2)cc1S(=O)(=O)N1CC(=O)Nc2ccccc21	-2	1	-21	-1	3	-12
CC(C)(C)NC(=O)CSc1nsc(SCC(=O)NC(C)(C)C)c1C#N	5	2	-1	18	-17	-20
COc1ccc(CN2CCN(c3ccc(F)cc3)CC2)c(OC)c1OC	5	23	19	18	-2	6
CC(C)n1ncc2c(C(=O)Nc3cccc(C#N)c3)cc(C3CC3)nc21	14	13	59*	43	20	54*
SMILES	KKLEB tox	HIF-2a block	TROY NFkB inh	Peg3 prom inh	CF NFkB block	TWEAK Fn14 block
COc1cccc(CN2CCC(C(=O)NC(C)c3cccc4ccccc34)CC2)c1 (centres undefined)	12	-1	-6	-4	-2	1
COc1cccc(-c2coc3c(C)c4oc(=O)c(CCC(=O)O)c(C)c4cc23)c1	0	15	10	3	-35	-45
O=C(COc1ccc(Br)cc1Cl)NC(=S)Nc1ccccn1	-10	-182	69*	-222	14	64*
N#CC1(NC(=O)COc2cccnc2[N+](=O)[O-])CCCCC1	-9	8	4	5	-12	17
CN1CCN(c2ccccc2NC(=O)c2ccc(N3CCCC3)c([N+](=O)[O-])c2)CC1	6	-11	-6	24	-5	-14
Cc1cc(-c2ccc(C)c(S(=O)(=O)NCc3cccc(Br)c3)c2)on1	1	11	8	31	-4	-12
Cc1ccc(-c2nnc(-c3ccccc3)c(-c3ccccc3)n2)cc1	17	-62	-18	-23	5	-4
CCOC(=O)C(C(=O)OCC)C(=O)c1cccc2ccc3ccccc3c12	-13	4	-12	17	-20	7
CN(CC(=O)Nc1ccc(Cl)cc1)C(=O)CNC(=O)c1ccc(Br)o1	-10	-1	7	6	22	-17
COc1ccc(-c2nnc(SCC(=O)NCCc3ccccc3)o2)cc1	-3	-19	/	9	-2	87*
CC(C)N1CCc2c(sc(NC(=O)c3ccc(C(=O)c4ccccc4)cc3)c2C(N)=O)C1	-13	7	17	59*	7	-18
CCOC(=O)CSc1n[nH]c(NC(=O)c2ccc(F)cc2)n1	0	-20	5	4	6	50*
CCCCC(=O)N(C)c1c(C)nc2ccc(C(=O)Nc3cccc(NS(C)(=O)=O)c3)cn12	-5	4	-4	-2	-2	-5
CCN(c1ccccc1)S(=O)(=O)c1cc(NC(=O)Nc2ccccc2C#N)ccc1Cl	-6	26	10	33	7	9
O=[N+]([O-])c1cccc(-c2csc(N/N=C/c3cccc(O)c3)n2)c1	11	-275	51*	102*	40	58*
O=C(N/N=C/c1ccccn1)c1ccc(NC(=O)c2cccc([N+](=O)[O-])c2)cc1	-2	-25	27	9	-31	11
CCN1CCN(c2ccc(S(=O)(=O)N3CCCCC3)cc2NC(=O)/C=C/c2ccc(OC(F)F)cc2)CC1	-17	-14	1	96*	17	-28
O=C(NCc1ccccc1Cl)c1ccc(S(=O)(=O)N2CCCC2)cc1	-11	16	-5	52*	9	-5
COc1ccc(NS(=O)(=O)c2cc(NC(=O)C(CC(C)C)NC(N)=O)ccc2N2CCOCC2)cc1 (centres undefined)	5	11	-18	-7	-11	14
CC1CC(C)(C)CC2(C1)NC(=O)N(CC(=O)N1CCN(Cc3ccc(C#N)cc3)CC1)C2=O (centres undefined)	3	10	0	-11	-10	20
O=C(CSc1nc2ccccc2[nH]1)Nc1nc(-c2cccc(Br)c2)cs1	-13	22	0	0	8	-15
COc1cccc(NC(=O)COc2ccc(C(=O)N3CCN(C)CC3)cc2)c1	1	-12	1	-10	7	6
